Data: PubChem BioAssay (NCI)
The panel holds about 83,000 compounds, 20% with a hit somewhere; the sample as a whole holds those more often.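 Each cell line was grown in a 96-well plate and treated with one concentration of compound for 48 hours. Values below 10 were considered active.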 Values without a mark were called inactive. Calls of active or inactive are those of the source.

How the values were obtained:
Experiment in all cases: NCI-60 one-dose screen, 48 h (100 = growth as untreated, 0 = no growth, -100 = all killed)
NCI-H23 lung = conditions: 10 µM unless noted
NCI-H226 lung = conditions: 10 µM unless noted
NCI-H322M lung = conditions: 10 µM unless noted
HOP-62 NSCLC = conditions: 10 µM unless noted
NCI-H460 lung = conditions: 10 µM unless noted
786-0 renal = conditions: 10 µM unless noted
MDA-MB-231 breast = conditions: 10 µM unless noted
SF-268 CNS = conditions: 10 µM unless noted
SF-539 CNS = conditions: 10 µM unless noted
M14 melanoma = conditions: 10 µM unless noted
HCT-15 colon = conditions: 10 µM
U251 CNS = conditions: 10 µM unless noted
UACC-62 melanoma = conditions: 10 µM unless noted
SK-MEL-28 melanoma = conditions: 10 µM unless noted
UO-31 renal = conditions: 10 µM unless noted
OVCAR-5 ovarian = conditions: 10 µM unless noted
MDA-MB-435 melanoma = conditions: 10 µM unless noted
SW-620 colon = conditions: 10 µM unless noted
MCF7 breast = conditions: 10 µM unless noted
KM12 colon = conditions: 10 µM unless noted

| SMILES | growth (NCI-H23 lung) | growth (NCI-H226 lung) [%] | growth (NCI-H322M lung) | growth (HOP-62 NSCLC) [%] | growth (NCI-H460 lung) | growth (786-0 renal) [%] | growth (MDA-MB-231 breast) | growth (SF-268 CNS) | growth (SF-539 CNS) | growth (M14 melanoma) | growth (HCT-15 colon) | growth (U251 CNS) [%] | growth (UACC-62 melanoma) | growth (SK-MEL-28 melanoma) | growth (UO-31 renal) | growth (OVCAR-5 ovarian) [%] | growth (MDA-MB-435 melanoma) | growth (SW-620 colon) | growth (MCF7 breast) | growth (KM12 colon) |
| --- | --- | --- | --- | --- | --- | --- | --- | --- | --- | --- | --- | --- | --- | --- | --- | --- | --- | --- | --- | --- |
| CC12CCC(=O)C=C1CCC1C2CCC2(C)C(C(=O)COC(=O)Cc3ccc(N(CCCl)CCCl)cc3)CCC12 (stereo unspecified) | 94% | 72.5 | 180% | 106 | 40.5% | 93.7 | 108% | 77.9% | 63% | 104% | 86.2% | 75.5 | 66.3% | 104% | 72.8% | 119 | 96.1% | 75.6% | 70.5% | 101% |
| CC(C)[C@]12O[C@H]1[C@@H]1O[C@]13[C@]1(O[C@H]1C[C@H]1C4=C(CC[C@@]13C)C(=O)OC4)[C@@H]2OC(=O)OC(C)(C)C | -28% (active) | 12.6 | 3.68% (active) | 16.6 | 2.11% (active) | 11.9 | 21.8% | -2.29% (active) | -20.2% (active) | -75.7% (active) | 8.8% (active) | 15.5 | -51.4% (active) | -1.69% (active) | 1.21% (active) | 24.4 | -73.6% (active) | 1.09% (active) | 18.5% | 2.1% (active) |
| CCCCCCCCCCCCOc1ccc(C(=O)Oc2ccc(CSP3(=O)OCC4OC(n5cnc6c(N)ncnc65)C(F)C4OP(=O)(O)OCC4OC(n5ccc(=O)[nH]c5=O)C(F)C4O3)cc2)cc1 (stereo unspecified) | 101% | 85.5 | 79% | 115 | 106% | 89.1 | 108% | 107% | 24% | 86.2% | 101% | 109 | 118% | 121% | 92.9% | 115 | 106% | 118% | 93.4% | 106% |
| O=C1NC(=S)NC(=O)C1=Cc1ccccc1 | 86.2% | 98.3 | 119% | 101 | 104% | 123 | 104% | 110% | 103% | 108% | 99.5% | 103 | 106% | 122% | 87.7% | 100 | 124% | 96% | 93.2% | 109% |
| COc1ccc(OC)c(/C=C(/C)[N+](=O)[O-])c1 | 53.8% | 94.3 | 98% | 38.9 | 33.1% | 90.9 | 68.4% | 65.3% | 84.4% | 47% | -33.1% (active) | 26.7 | 63.4% | 74.7% | -46.3% (active) | 108 | 23.1% | -77% (active) | 6.58% (active) | 26.5% |
| CCN(CC)CCOc1c(C(C)C)cccc1C(C)C | 104% | 111 | 88.3% | 96.7 | 112% | 99.6 | 109% | 107% | 116% | 99.2% | 98.4% | 98.6 | 99.5% | 92.1% | 94.4% | 90.6 | 114% | 106% | 94.2% | 99.3% |
| COC1=CC(=O)OC(CCc2ccc3c(c2)OCO3)C1 (stereo unspecified) | 121% | 105 | 132% | 106 | 103% | 112 | 114% | 101% | 103% | 104% | 103% | 89 | 107% | 117% | 101% | 101 | 112% | 102% | 86.9% | 109% |
| O=[N+]([O-])c1ccc(F)c([N+](=O)[O-])c1F | 111% | 100 | 91.7% | 106 | 106% |  | 113% | 103% | 105% |  | 116% | 101 | 107% | 116% | 78.3% | 107 | 103% | 88.2% | 102% | 94.1% |
| COc1cc(/C=C\c2cc(OC)c(OC)c(OC)c2)cc(N/C=C\C(=O)c2ccc(OC(F)(F)F)cc2)c1OC | 26.2% | 54.4 | 42.4% | 23.8 | 4.92% (active) | 34.3 | -16.9% (active) | 41.7% | -31.5% (active) | -4.87% (active) | 9.36% (active) | 14.8 |  | 62.2% | 32.9% | 44.2 | -42.2% (active) | 26.3% | 17.2% | 16.6% |
| O=C1NC(=O)C(O)(C2(O)C(=O)NC(=O)NC2=O)C(=O)N1 | 103% | 99.5 | 132% | 97.6 | 100% | 93.4 | 91.2% | 91.6% | 88% | 105% | 107% | 99.9 | 87.2% | 109% | 86.1% | 88.1 | 108% | 96.4% | 138% | 100% |
| CC(C)Nc1ccc(Nc2ccccc2)cc1 | 31.3% | 51.1 | 73.4% | 35.3 | 11% | 51.8 | 25.5% | 32.8% | 26.1% | 47.7% | 84.3% | 12.5 | 65% | 85.1% | 83.1% | 65.1 | 23% | 33.8% | 32% | 27.6% |
| CC(/C=N/N=C(N)N)=N\N=C(N)N | 68.9% | 95.8 | 10% | 64.2 | 82.7% | 55.6 | 80.2% | 50.3% | 51.9% | 80.3% | 100% | 77.8 | 86.7% | 87.1% | 46.9% | 82.1 | 89.2% | 70.6% | 76.8% | 40.9% |
| CCOc1cc(C=C(C#N)C#N)cc(Br)c1O | 99% | 106 | 98.1% | 111 | 102% |  | 109% | 95.6% | 99.5% | 98% | 102% | 96.5 | 105% | 109% | 88.9% | 108 | 101% | 106% | 96% | 103% |
| CNC(=O)Oc1cccc(N(C)C)c1 | 106% | 93.3 | 102% | 101 | 105% | 102 | 93% | 106% | 100% | 107% | 103% | 99.1 | 100% | 111% | 86.6% | 102 | 97.5% | 104% | 94.1% | 104% |
| O=C(O)CC(Br)C(=O)CBr (stereo unspecified) | 108% | 91.9 | 100% | 105 | 108% | 99.1 | 98.2% | 106% | 95.3% | 103% | 93.5% | 99.2 | 102% | 102% | 86.1% | 106 | 108% | 103% | 86.3% | 111% |
